# Whole data set: some 25,000 sequences, median “ln(normalized median fluorescence intensity)” near 6.7, cut for the highest 2% near 10. The entries come from a sample that favours the highest values as a whole.
# Tested on: PfHDP1 homeodomain (GST-tagged)
# Experiment: gcPBM binding intensity (ln(normalized median fluorescence intensity)); higher = stronger DNA binding
# Outline: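 Binding intensity is the highest Masliner-normalised natural-log median intensity over replicate spots in either probe orientation. To obtain it, GST-tagged P. falciparum DNA-binding domains made in E. coli were incubated for 1 h on an Agilent 4 × 180k array of primer-extended double-stranded 36-bp intergenic genomic probes plus negative controls. Detection used Alexa488 anti-GST antibody with scanning at 488 nm.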
row,Sequence,gcPBM binding intensity (ln)
1,CTGTACACTTAAACGGTGCAAAAAGAAAAAAAAGAA,10.6
2,TATAATATATTTTAATGTACGTACATCCCGATTAAT [XGTACX_site7651],6.63
3,TATATATATATATATACACACATATACATATTGTTT [CACACA_site3499],9.37
4,AAATTATGAACATATTGTACATATATATATATATAT [XGTACX_site8269],9.41
5,AATGTCCTTATTTGCACACACACATATAAGAAATTT [CACACA_site3186],10.6
6,TTACACATGTATTTGGTGCATGTTGTTAACAAAATA,9.83
7,TTGCAATAATGTTGCACACTAAATAGTCATATATAA [CACACA_site263],9.77
8,TATTTATACATACATACACACATATAGATTTATATT [CACACA_site7851],6.85
9,AAAAATATAATATAATGTACACAAAAAAAAAAATTC [XGTACX_site3657],6.63
10,AAACATAAAGAAAAAAAAAATATATATTTATTTATT [GTGCAC_negctrl_site357],6.33
11,TAAATTAAAAAAAAAAACAAAAAAAAAGCAACAAAA [CACACA_negctrl_site1318],6.62
12,AAAAAAAAAGTATATATATATTTAAGGAATTCTCTC [GTGCAC_negctrl_site454],6.33
13,AAAGTAAAAAAAAAAACATGCACATATTTACTTTAT [TGCATGCA_site849],7.94
14,ATTAAATTTCCTTGAGTGCACATTTTGTTAAAATAT,9.29
15,GTATTATTATTATGCACACAAAAATATTTATACATA [CACACA_site3656],10.9
16,ATGTCTACAGTTTTTGCACACATATAAATAAAAAAA [CACACA_site3600],10.3
17,AAGTTTTCTTAAAGATGTACTTTTTAAAAATAAAAT [XGTACX_site3063],6.15
18,ATATATATATATCAGAGTACATTCTTTAAAATATAT [XGTACX_site5915],8.7
19,ACCTATTTCAAACACACACACACACTAGCAAACATA [CACACA_site4695],7.26
20,AAGAAAAACAATGAGATAAAGAAGAGAAAATATGTC [TGCATGCA_negctrl_site415],6.88

row,Sequence,gcPBM binding intensity (ln)
1,CCATAAAAAGGATACACACACACACCGACATATATA [CACACA_site4653],6.89
2,TGTATATGGTTTGTGCAAAAATTTATTAATGTGTAA [TGCATGCA_negctrl_site374],10.1
3,ATATATATCTTTTGTGTGCACATATATATAATATAT,10.9
4,ATTTTATTTAAATACACACACATATATATATTATAT [CACACA_site4607],7.14
5,TAATAAATAAAAACATGTACATATATACATATATGT [XGTACX_site485],6.35
6,AAAATGTGCATATTTGCACACTTCAATATATATATA [CACACA_site1791],11.2
7,TAAAATATATTTTTCTGTACACAAAAATATATTAAA [XGTACX_site2813],6.24
8,GGAACTTATTTTTATACACACATATGTGCATATTAT [CACACA_site629],10.8
9,TGTGTGTGTATATGTGTGCACATATAAAATAGAAGA [GTGCAC_site9714],10.5
10,AGTAATAGTTTGTGCACACTCAAGTATATCATAGAT [CACACA_site6082],11.1
11,TTTTTTTTTTTTTTTGTGCACAATTATTTCAATTTT [GTGCAC_site9884],10.2
12,AAGACAAATTTTACATGTACAAATATATTACATATA [XGTACX_site7060],6.83
13,TTATAGAACTATATTGCACACATAATATATATATAT [CACACA_site9042],10.1
14,ATGCAAATAATATAAAGTACACAACATCGCCCAAAG [XGTACX_site1825],7
15,AAAAAAAAAAAAACTAGTACATATATATAGTATGAA [XGTACX_site6279],6.33
16,TTATATTATTCGTGTGTGCACGATATTTCATAATTG [GTGCAC_site9767],8.92
17,TAAAGAAACTATTCAACACACGGTCTAATTATTACA [CACACA_site1064],6.15
18,AATATTTATGGGTGCACACAAACATACAGATATATA [CACACA_site5810],10.3
19,TATTATAATATTTATACACACATAATTTTGATAAAT [CACACA_site583],6.45
20,CACATAAATAATTAAACACACATTGTTCTAGACAAT [CACACA_site2378],6.51

row,Sequence,gcPBM binding intensity (ln)
1,TTACACATGAGAAAATGTACATATAATAAAATATGT [XGTACX_site904],6.52
2,TTTTTTTTTCCGTGTTGTACAAAAAAAAAGATTTTG [XGTACX_site3925],6.21
3,ATAACATTCTATGTTGCACACAAAGAGAAAAATTTA [CACACA_site9322],9.12
4,TATGAAAATATATATTGTACAGAATCTATAAAAAAT [XGTACX_site8030],6.39
5,TATATATATATATATACATGCATATATATAATATAT [TGCATGCA_site763],9.32
6,TTTTTTTAAATTATATGTACATAATTTTAATTTTAT [XGTACX_site5086],6.43
7,TAAAATAATATTTATGTGCACATATAATTATTAATT,10.7
8,ACGCTAATTATGTGCACACAAATTAAAGGTCTACAA [CACACA_site147],11.4
9,ATATATATATTTAAGGTGCGATTTTGTTATATTTAA,7.89
10,GGGTTTTTAAAATGTAGTACATATGTAAACATCAAA [XGTACX_site1262],6.7
11,TATTAACACTTTATAGAAACAAAAAAATAAGCAAAA [XGTACX_negctrl_site295],6.79
12,AAATAATATAAATACACACACACATATATAAATACA [CACACA_site4465],7.06
13,TTTTTTTTTTTTTGCACACACATATATAAATATATA [CACACA_site3949],9.41
14,TATGTATGTATTAATGCGCACACAAAAAATAACAAT [CACACA_site8551],7.73
15,GAATGCCTTGAAAATAGTACAATTAAGAAAAAATAC [XGTACX_site8002],6.53
16,TAATAAATCCTATATAGTACATATATGCAAGTATGT [XGTACX_site3955],6.97
17,ATGACTCTCAAGTTTGCACACATTTATATTTTTTAA [CACACA_site2605],10.5
18,TATAAATAAAAATATACACACTGTATTATTGTAATA [CACACA_site7721],6.24
19,AAATCGTGCACGGACACATGCAGTAGCCGAGAATTA [TGCATGCA_site733],11.1
